In the library only some 3.7% were active in any assay of this set; here they are far more common.
tim23-1 inh: growth inhibitors of tim23-1 mutant yeast, primary screen, luminescence, uHTS. S. cerevisiae tim23-1 growth, BacTiter-Glo luminescence, 24 h. AID 463212, 2010. inhibition, % at 20 µM. 330,000 tested, 1.3% active;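 active means growth inhibition of the mutant yeast at or above 50%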;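 further: temperature-sensitive mutant grown at 25 °C; plate controls were DMSO-treated mutant yeast for no effect and medium wells lacking yeast for full effect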
TIM10 inh: growth inhibitors of isogenic TIM10 control yeast, primary screen, counter-screen for tim10-1 yeast inhibitor project, luminescence, uHTS; inhibition, % at 10 µM; S. cerevisiae TIM10 strain growth, BacTiter-Glo luminescence, 24 h; 330,000 tested, 1.4% active; AID 463195, 2010;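 active means inhibition of 40% or more at the single tested concentration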;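 further: wild-type TIM10 isogenic control strain grown at permissive 25 °C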
tim10-1 inh: growth inhibitors of tim10-1 mutant yeast, primary screen, luminescence, uHTS | S. cerevisiae tim10-1 ts strain growth, BacTiter-Glo, 24 h | inhibition, % at 20 µM | 330,000 tested, 2.2% active;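 active means inhibition of at least 40%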;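 further: mutant grown at 25 °C; 0% = DMSO wells with yeast and 100% = wells holding no yeast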
NLRP3 yeast inh: NALP3 inflammasome inhibitors in reconstituted yeast, primary screen, luminescence, uHTS; 330,000 tested, 0.39% active; AID 2825, 2010; Yeast reconstituted NLRP3/ASC/caspase-1, beta-gal luminescence, 24 h; inhibition, % at 10 µM;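 active means inhibition of 50% or more; inactive means inhibition below 50%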;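 further: plate controls were induced DMSO wells for no effect and uninduced yeast grown without galactose for full effect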
PfHsp90 yeast 2: growth inhibition of PfHsp90-expressing yeast, primary screen, antimalarial PfHsp90 inhibitor project, S. cerevisiae, BacTiter-Glo luminescence, single point, set 2. BacTiter-Glo ATP, 48 h; yeast lacking PDR1 and PDR3 efflux regulators. 310,000 tested, 0.32% active. inhibition, % at 9.4 µM;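 active means every replicate shows inhibition above about 80%, whatever the replicate mean, limit read from the data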;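 further: 0% = DMSO neutral controls and 100% = 20 µM radicicol positive controls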
tim10-1 confirm: growth inhibitors of tim10-1 mutant yeast, confirmation, single concentration, luminescence, S. cerevisiae; shares compounds with tim10-1 inh; S. cerevisiae tim10-1 ts strain growth, BacTiter-Glo, 24 h; inhibition, % at 20 µM; 7,400 tested, 56% active; AID 463213, 2010;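 active means inhibition of yeast growth at or above a set limit in either of two repeat tests at 20 µM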;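 further: tim10-1 mutant grown at permissive 25 °C to find synthetic lethal compounds; 0% = DMSO yeast wells and 100% = medium wells without yeast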
* = called active by the depositor; x = no result given.

SMILES | tim23-1 inh | TIM10 inh | tim10-1 inh | NLRP3 yeast inh | PfHsp90 yeast 2 | tim10-1 confirm
C[C@H]1CC[C@@]2(C)[C@@H](CC[C@@H]3[C@@H]2CC[C@]2(C)[C@@H](O)CC[C@@H]32)C1 | 21 | -3 | -8 | 44 | -3 | x
CCCCn1c(O)c(C(CC)=Nc2ccc(OC)cc2OC)c(=O)[nH]c1=O | 35 | 21 | 41* | 5 | -21 | 16
CN1C(=O)C(=Cc2ccccc2OCc2ccccc2Cl)C(=O)N(C)C1=O | 34 | 36 | 12 | 17 | 9 | x
O=[N+]([O-])/C=C1/NCCN1Cc1ccc(Cl)nc1 | 5 | 2 | 11 | 12 | -4 | x
N#Cc1cc2c(nc1SCC(=O)Nc1cc(Cl)ccc1Cl)C1CCN2CC1 | 21 | 11 | 40* | 19 | 13 | 23
CCC(C)N1C(=O)NC(=O)C2(Cc3c(ccc4ccccc34)N(C)C2)C1=O (centres undefined) | 31 | 23 | 45* | 13 | 1 | 31*
C[C@@H]1CCC2[C@@H](C)C(=O)O[C@@H]3OC4(C)CCC1[C@@]23OO4 (some centres undefined) | 7 | 18 | 23 | 0 | x | x
CCc1ccccc1NC(=O)CSc1nnc([C@@H](N)Cc2c[nH]c3ccccc23)o1 | 26 | 29 | 23 | 1 | -2 | x
CN(N)N=Nc1nc2c([nH]1)c(=O)n(C)c(=O)n2C | -6 | 5 | -9 | 3 | 1 | x
O=C1NC(=O)N(CCc2ccc(F)cc2)C(=O)/C1=C/c1cccs1 | 44 | 1 | 52* | 2 | x | -6
O=c1[nH]c(=O)n(C2CCCCC2)c(O)c1/C=C/C=Nc1ccccc1 | 8 | 6 | 12 | 5 | 20 | x
COc1ccc2c(c1)CC1(CN2C)C(=O)NC(=O)N(CCc2ccccc2)C1=O (centres undefined) | 22 | -11 | 3 | 24 | -11 | x
CC(=O)O[C@@H]1CC[C@]2(C)C3CC[C@]4(C)C(=O)[C@H](O)CC4C3[C@@H](OC(C)=O)C[C@H]2C1 (some centres undefined) | -9 | -30 | -28 | 26 | 12 | x
COc1ccc2nc(NC(=O)CCc3nc(C4=CCN(C)CC4)no3)sc2c1 | 12 | -1 | 43* | 1 | -7 | 13
O=C1CC(N2CC=C(c3ccc(F)cc3)CC2)C(=O)N1c1ccc(F)cc1 (centres undefined) | 40 | 20 | 43* | 11 | -10 | 26
COc1ccc(CN2Cc3cnnn3-c3ccccc3C2C)cc1 (centres undefined) | x | x | x | x | 15 | x
CC(C)=CCSc1nnc([C@@H](N)Cc2c[nH]c3ccccc23)o1 | 33 | 9 | 45* | 19 | -9 | 32*
COC(=O)[C@@H]1C[C@]2(C(=O)O)c3ccccc3N(OOSc3ccccc3)[C@@H]2N1C(=O)OC | -6 | 2 | -6 | 9 | 2 | x
CCOC(=O)c1cncn1[C@@H](C)c1ccccc1 | 1 | 4 | -3 | -23 | 23 | x
CC(C(=O)Nc1ccc(Br)cc1C(=O)c1ccccc1)N1CCOCC1 (centres undefined) | 13 | 27 | 41* | 15 | -19 | 25
COc1cc2c(cc1OC)C13CCN4CC5=CCOC(CC(=O)O)C(C5CC41)C3N2 (centres undefined) | x | x | x | x | -8 | x
COc1ccc(NC(=O)N2C[C@@H]3C[C@@H](C2)c2cccc(=O)n2C3)c(OC)c1 | 16 | 0 | 6 | 4 | 0 | x
O=C1/C(=C\c2cc3c(cc2Br)OCO3)N2CCC1CC2 | 48 | 28 | 53* | -3 | 1 | 38*
CCCCn1c(N)c(C(=O)NCc2cccs2)c2nc3ccccc3nc21 | 36 | 25 | 41* | 17 | 25 | 24
CN(C)C(=O)Oc1ccc2c(=O)c(Oc3ccccc3Br)coc2c1 | 29 | 15 | 46* | 0 | 19 | 13
SMILES | tim23-1 inh | TIM10 inh | tim10-1 inh | NLRP3 yeast inh | PfHsp90 yeast 2 | tim10-1 confirm
Cc1cc(-c2ccccc2)cc(-c2ccccc2)[n+]1CCc1ccccc1 | -4 | 15 | 14 | 7 | 3 | x
O=C1NC(=O)N(CCC2=CCCCC2)C(=O)/C1=C\c1cccs1 | 23 | 6 | 18 | 14 | 16 | x
CC(=O)OC[C@]12CCC(C)=C[C@H]1O[C@@H]1[C@H](O)[C@@H](OC(C)=O)[C@@]2(C)[C@]12CO2 | 26 | 26 | 54* | 19 | x | 49*
CC(C)(C)c1cc([N+](=O)[O-])cc(C(C)(C)C)c1O | 43 | 25 | 49* | 12 | x | 44*
COc1cccc(C2CCN(CC(=O)Nc3cc(Cl)ccc3OC)CC2O)c1 (centres undefined) | 25 | 2 | 41* | 25 | -37 | 4
C[C@]12CCC3C(CC[C@H]4C[C@H](O)[C@H](O)C[C@]34C)C1CC[C@@H]2O (some centres undefined) | x | x | x | x | 1 | x
C=C(C)CSc1nnc([C@@H](N)Cc2c[nH]c3ccccc23)o1 | 33 | 26 | 42* | 16 | 20 | 56*
CCn1c(O)c(/C(C)=N/N2CCCCC2c2cccnc2)c(=O)[nH]c1=S (centres undefined) | 24 | 26 | 48* | -4 | -70 | 21
COC(=O)C1=C(c2cc3ccccc3o2)C[C@@H]2CC[C@H]1N2C(=O)NCCO | -15 | 4 | -3 | 3 | -7 | x
Oc1c(Cl)c(Cl)c(Cl)c(Cl)c1Cl | 39 | 39 | 47* | 40 | 23 | 31*
CCCNC(=O)c1c(N)n(CC2CCCO2)c2nc3ccccc3nc12 (centres undefined) | 31 | 26 | 45* | 8 | x | 14
Cc1cc(OC(C)C(=O)NCC(O)c2ccccc2)c2c3c(c(=O)oc2c1)CCCC3 (centres undefined) | 12 | 4 | 11 | 11 | -36 | x
C[C@H]1CC[C@@H]2N(C1)C[C@H]1[C@@H]3C[C@H]4[C@@H](CC(=O)[C@H]5C[C@@H](O)CC[C@@]54C)[C@@H]3CC[C@H]1[C@]2(C)O | -14 | -6 | 0 | 6 | -10 | x
COC(=O)C1=C(c2ccc(F)cc2OCc2ccccc2)C[C@@H]2CC[C@H]1N2C(=O)NCCN1CCOCC1 | -1 | 0 | -6 | 8 | 12 | x
C=C(C=O)CC1CC(O)[C@]2(C)OC3CC4OC5C[C@]6(C)O[C@]7(C)CCC8OC9C[C@]%10(C)OC%11C(C)=CC(=O)OC%11CC%10OC9C[C@@H](C)C8OC7CC6O[C@]5(C)CC5OC5C4OC3CC2O1 (some centres undefined) | -7 | -14 | 59* | 29 | -3 | 29*
Cn1c(O)c(C(c2ccncc2)c2c(O)n(C)c(=S)n(C)c2=O)c(=O)n(C)c1=S | 11 | -17 | 42* | 5 | x | 14
COC(=O)C1=C(c2ccc(-c3ccccc3)c(F)c2)C[C@@H]2CC[C@H]1N2C(=O)NCCCOC(C)C | 32 | 15 | 10 | 12 | 0 | x
N[C@@H](Cc1c[nH]c2ccccc12)c1nnc(SCc2ccccc2)o1 | 38 | 33 | 43* | 19 | 5 | 47*

Screening data (PubChem BioAssay)
